# ChEMBL document CHEMBL3988442, “University of Dundee, Small-Polar-MMV Screening Library” (2021)
# In all, about 48,000 compounds went through this assay and about 13,000 (27%) showed an effect of 50% or more. This is one part of the list.
# System: Wolbachia pipientis
# Test: Anti-Wolbachia Cell-Based Screen
# Format: functional
# Design: scale not given: in the data most compounds retested in dose-response had high values
# Conditions: 5 µM
row,SMILES,Percent Effect [%]
1,Cc1cc2ccccc2n1CCC(=O)N1CCCCC1CCO (centres undefined),-1.29
2,Cc1noc(C)c1CNC(=O)N1CCC(CO)CC1,-12.65
3,CSc1ccc(C(CNC(C)=O)N2CCc3sccc3C2)cc1 (centres undefined),95.64
4,CCSc1ccccc1C(=O)NCCn1nc(C(F)(F)F)n(C)c1=O,-21.23
5,CCc1nc(CNc2cc(C)nc(-c3cccnc3)n2)cs1,88.21
6,CC1CN(Cc2nccn2C)CCN1c1ccc2nncn2n1 (centres undefined),2.712
7,CCOCc1cncc2c1CCN(S(=O)(=O)c1cccc(C)c1)C2,11.95
8,CCOc1ccccc1OCCN(C)Cc1nccn1C,8.395
9,Cc1ccc(-c2nc(CN3CCCC(Cn4cncn4)C3)co2)cc1 (centres undefined),142.7
10,O=c1[nH][nH]cc1-c1ccnc(NCCN2CCCC2)n1,-6.447
11,CCS(=O)(=O)N(C)C1CCN(Cn2ccc(-c3ccc(F)cc3)n2)CC1,1.424
12,CCc1cnc(N)nc1NCCCn1cc(Cl)cn1,12.08
13,Cc1cccc2c1nc(CCO)n2-c1ccc(C(=O)N2CCOCC2)o1,-4.594
14,CC(C)NC(=O)NC[C@H]1OC[C@@H](NCc2ccc(S(C)(=O)=O)cc2)[C@@H]1O,9.83
15,O=C1CNc2ncnc(Nc3cnn(Cc4ccc(F)cc4)c3)c2N1,101.7
16,O=C(Cn1cnc(NC(=O)c2ccccn2)n1)NCc1ccccc1,11.88
17,COCCN(C)CCN1CC2(CCN(C3CCNCC3)CC2)OC1=O,0.09435
18,Cc1cnn(C2CCCN(C(=O)c3sccc3-n3cnnn3)C2)c1 (centres undefined),-13.25
19,O=C(NCCN1CCNC1=O)c1cnc(-c2cccnc2)nc1,91.56
20,CCc1nnc2n1CCN(C(=O)c1cnc3ccccc3n1)C2,-19.02
21,NC(=O)C(NC1CCN(CC2CCCCC2)CC1)c1ccc(F)cc1 (centres undefined),3.018
22,Cc1ccc(N2CC3(CCN(C(=O)c4ccoc4)C3)C2)nn1,11.71
23,CCCc1cc(=O)[nH]c2nnc(SCC(C)=O)n12,15.46
24,Cc1nccc(C2CCCN(S(=O)(=O)N3CCOCC3)C2)n1 (centres undefined),96.21
25,O=C(Cn1nnn(-c2cccs2)c1=O)N(CC1CCOC1)C1CC1 (centres undefined),-6.322
26,Cc1nc(C2CCCN2Cc2ccc(S(=O)(=O)N(C)C)o2)no1 (centres undefined),115.8

row,SMILES,Percent Effect [%]
1,O=C(NCc1ccc(Cl)s1)c1cc(CN2CCCC(O)C2)on1 (centres undefined),3.439
2,CC(C)NC(=O)CN(C)C(=O)c1csc(Cc2ccccc2F)n1,122.3
3,c1ccc2oc(CCCN3CCOC(Cn4cncn4)C3)nc2c1 (centres undefined),115.2
4,CCn1ccnc1CN1CCCN(C(=O)C2(C#N)CCCCC2)CC1,-5.352
5,O=C(Nc1cnc(Oc2ccccc2)nc1)C1CC1,12.01
6,Cc1ccc(CNC(=O)NCC(=O)NC(C)(C)C)c(N2CCCC2)c1,2.082
7,O=C(O)C(F)(F)F.O=C(c1ccccn1)N1CCC2(CCCN(c3nncs3)C2)C1 (centres undefined),-19.65
8,O=C(c1cccnc1O)N(Cc1ccsc1)CC1CCCO1 (centres undefined),-13.31
9,CN(CCc1ccccn1)S(=O)(=O)N1CCCC1c1ccco1 (centres undefined),10.93
10,CC(=O)NCC1CCN(CC2CCOc3ccccc3C2)CC1 (centres undefined),6.943
11,O=C(c1ccoc1)N1CCC2(C1)CN(c1ncccn1)C2,-1.221
12,CCNc1cc2c(nn1)CCN(C(=O)c1ccc(NC3CC3)nc1)C2,18.68
13,O=C(NCCn1ccnc1)c1csc2c1CCCC2,1.844
14,c1ccc(-c2nnn3c2COC(CNCc2ccccn2)C3)cc1 (centres undefined),-8.365
15,C=C/C=c1\c(=C/C)oc2c(NCc3ccccc3)nc(CC)nc12,112.6
16,CN1CCCN(C(=O)c2cnsn2)c2cc(F)ccc21,119.4
17,CC(=O)c1cccc(NC(=O)CN2CCCCC2C2OCCO2)c1 (centres undefined),12.92
18,COc1ccccc1OCCC(=O)N1CCCC1Cn1cc(C)cn1 (centres undefined),-7.788
19,CSc1ccc(-c2nc(CN3CCC(CN)C3)c(C)o2)cc1 (centres undefined),-1.027
20,N#Cc1cc(Cl)ccc1N1CCOC(C(N)=O)C1 (centres undefined),-16.78
21,COc1ccc(C(CC(=O)NCc2n[nH]c(N)n2)c2ccccc2)cc1 (centres undefined),-21.33
22,CCn1nccc1CN(C)c1[nH]cnc2nc(C)nc1-2,80.56
23,CC1CCN(C(=O)CSCc2nc(C3CC3)no2)CC1,2
24,O=C(Cc1cccs1)N1C[C@@H]2COC[C@]2(COc2cccnc2)C1,7.396
25,CNC(=O)[C@@H]1C[C@H]2CN(Cc3csc(C)n3)C[C@H]2N1C(C)C.O=C(O)C(F)(F)F.O=C(O)C(F)(F)F,116.9
26,CC(C)c1nccn1C1CCCN(C(=O)c2cnn(C)c2C2CC2)C1 (centres undefined),-1.568

row,SMILES,Percent Effect [%]
1,COCCN1CCN(CC(O)c2cc(OC)ccc2OC)CC1 (centres undefined),7.391
2,Cc1cc(C)c2cc(C(=O)N3CCN(Cc4ccco4)CC3)[nH]c2c1,21.49
3,CCOc1cc(NC(=O)C2CC(=O)N(c3cccc(OC)c3)C2)ncn1 (centres undefined),-2.704
4,Cc1cc(C(C)(O)CNC(=O)c2ccc(Br)o2)c(C)o1 (centres undefined),-12.89
5,CN1CCCC(Cc2cc(N(C)C)ncn2)C1 (centres undefined),94.81
6,Cc1oncc1C(=O)N1CC[C@@H]2[C@@H]1CC(=O)N2Cc1cccnc1.O=C(O)C(F)(F)F,95.81
7,CC(NC(=O)Nc1ccc(OC2CCCC2)cc1)c1nc[nH]n1 (centres undefined),4.793
8,CC(C)(C)OC(=O)N1CCCc2ccc(NCc3ncc[nH]3)cc21,1.363
9,Cc1nn2c(NCC(N)=O)cc(-c3ccccc3)nc2c1C,1.327
10,CCN(Cc1cccs1)C(=O)c1ccc(=O)n(C)c1,17.88
11,Cc1n[nH]c(C(=O)N2CCCC(C)CC2)c1Br (centres undefined),10.78
12,CCc1ncc(C(=O)N2CCCOC(Cn3cccn3)C2)cn1 (centres undefined),5.482
13,c1ccc2oc(CCCN3CCOC(Cn4cccn4)C3)nc2c1 (centres undefined),-3.137
14,CC(=O)N1CCN(Cc2nccs2)CC2(CC(=O)N(C)C2)C1.O=C(O)C(F)(F)F (centres undefined),92.61
15,O=C(c1ccsc1)N1CCCC(c2cc(C(F)(F)F)[nH]n2)C1 (centres undefined),0.1242
16,CC(=O)N1CCC(NC(=O)c2cc(S(N)(=O)=O)ccc2C)CC1,120.7
17,CN(C)C[C@@H]1C[C@@H]2CN(Cc3nccn3C)CC[C@@H]2N1CC1CC1,107.7
18,COc1c(CNC2CCc3cc(C)ccc32)c(C)nn1C (centres undefined),196.3
19,COCC(=O)N1CCc2[nH]nc(-c3ccc4c(c3)OCO4)c2C1,-8.415
20,Cc1sc2nc(CCN)nc(N3CC(N4CCCCC4)C3)c2c1C,3.569
21,O=C(O)c1ccccc1-c1ccc(CN2CCCC(O)C2)cc1 (centres undefined),104.1
22,O=S(=O)(Nc1cnc(N2CCCC2)nc1)c1ccc(OC(F)(F)F)cc1,113.1
23,O=C1CN(Cc2cc(O)c3cccc(F)c3n2)CCN1C1CCCC1,-1.558
24,Cc1ccoc1-c1nnc(CN2CCn3c(nnc3C3CC3)C2)o1,8.401
25,Cc1ccc(NC2CCN(C(=O)c3cc[nH]n3)CC2)nn1,-5.889
26,Cc1nc(CNC(=O)Nc2ccc3c(ccn3CCN(C)C)c2)no1,-28.14

row,SMILES,Percent Effect [%]
1,CC(=O)CCC(=O)N1CCC2(CC1)N=C(CCC(C)C)NC2=O,-5.676
2,O=C(CCc1cc2n(n1)CCCN(C(=O)c1ccccn1)C2)NC1CC1,1.644
3,Cc1cccc(CN2CCC3(CCCN(C(=O)c4ccsc4)C3)C2=O)n1.O=C(O)C(F)(F)F (centres undefined),-5.258
4,CC(C)N1CCOCC2(CN(Cc3cccs3)CCO2)C1.O=C(O)C(F)(F)F.O=C(O)C(F)(F)F (centres undefined),7.639
5,CC(C)CN(Cc1cnn(C)c1)C(=O)C1COc2ccccc2C1 (centres undefined),-20.05
6,CCC(CO)NC(=O)Nc1cc(F)ccc1SCC(F)F (centres undefined),1.4
7,CCCS(=O)(=O)NCCc1ncc(C)s1,113.4
8,CCc1ncc2c(n1)CN(CC(=O)Nc1ccc(Cl)cn1)CC2,-11.22
9,Cc1cnn(CC2CCN(CC(O)c3ccccc3)CC2)c1 (centres undefined),3.63
10,CS(=O)(=O)Cc1ccc(Cl)c(NCc2noc(C3CC3)n2)c1,-7.665
11,Cc1cc2cc(CNC3CCN(CC(=O)N(C)C)CC3)oc2cc1C,-4.492
12,CCOC(C)c1noc(CN(C)C(=O)c2ccncc2)n1 (centres undefined),-13.27
13,O=C(c1ccccc1Cl)N1CC[C@H](O)[C@@H](N2CCOCC2)CC1,95.8
14,C=C(C)COc1ccccc1C(=O)N1CCC(C(=O)NCC)C1 (centres undefined),83.75
15,O=C(c1nc(=O)[nH][nH]1)N1CCCN(CC2CCCCC2)CC1,4.28
16,CCSc1ccc(C(=O)N2CC[C@](C)(O)[C@H](C)C2)s1,109.4
17,COCC1(NC(=O)Nc2nc(C)ns2)CCCC1,-4.167
18,COc1cccc(OCC2CCCN(C(=O)CCc3cc(O)no3)C2)c1 (centres undefined),-4.281
19,Cc1occc1C(=O)N1CCC2(CCN(Cc3ccccn3)C2=O)C1.O=C(O)C(F)(F)F (centres undefined),103.9
20,COCCN(C(=O)c1ccoc1C)c1ccc(C#N)cc1,-4.794
21,Cc1ccc2c(n1)N(Cc1cccnc1)CCN(Cc1cnn(C)c1)C2,105.8
22,Cc1nc(CSCCC(=O)NCCNC(=O)OC(C)(C)C)cs1,-7.243
23,Cc1nc(C2CCCC2)sc1C(N)=O,-5.82
24,Cc1nc(N(C)C)nc2c1COCC21CCN(C(=O)NC(C)C)C1 (centres undefined),14.65
25,CCC(=O)N1CCCCC1c1nc(CN(C)C(C)=O)cc(N(C)C)n1 (centres undefined),86.02
26,CCN(CC1CN(Cc2ncc(C)o2)CCO1)c1cccnn1 (centres undefined),0.3637
